Screening data (PubChem BioAssay)
DT40 TDP1 CPT – qHTS for Inhibitors of human tyrosyl-DNA phosphodiesterase 1 (TDP1): qHTS in cells in presence of CPT; chicken DT40 Tdp1-/-;hTDP1 cells + 20 nM CPT, ATP luminescence, 48 h; Potency, µM (series often up to 46.2 µM), for the others: at the highest dose activity change, negative = growth inhibition, most hits filed as inhibitors; 12% of 420,000 active; AID 686979, 2013; also: potency is read from the fitted curve at half-maximal effect; % is scaled to controls: 0 for no effect and ±100 for the full control effect; nearly all actives have a fitted effect of over 55% in size
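Cell growth measured by CellTiter-Glo luminescence after a minimum 48 h, 37 C compound exposure with 20 nM CPT in Tdp1-knockout DT40 cells stably expressing hTDP1, seeded 400/well; qHTS titration format.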
TGFb SMAD3 inh – qHTS for Inhibitors of TGF-b | HepG2 CAGA-GFP TGF-b/SMAD3 reporter, GFP fluorescence, 18 h; TGF-beta stimulated, 500 pg/mL final | Potency, µM (doses to about 46.1 µM), without a hit: top-dose activity, negative = inhibition, usual class: inhibitors | 1.2% of 410,000 active | AID 588855, 2011; also: potency is read from the fitted curve at half-maximal effect; % is scaled to controls: 0 for no effect and ±100 for the full control effect; nearly all actives have a fitted effect of over 65% in size
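Inhibition of TGF-beta-driven CAGA-GFP reporter expression in HEPG2 cells is measured by cellular GFP fluorescence after 18 h stimulation with 500 pg/mL recombinant TGF-beta in 1% FBS medium at 37 degrees C.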
DT40 TDP1 no CPT – qHTS for Inhibitors of human tyrosyl-DNA phosphodiesterase 1 (TDP1): qHTS in cells in absence of CPT | Potency, µM (doses to about 46.2 µM), without a hit: at the top dose activity change, negative = growth inhibition, actives largely listed as inhibitors | AID 686978, 2013 | 15% of 420,000 active | DT40 Tdp1-/- hTDP1 cells, no CPT, ATP luminescence, 48 h; also: potency is read from the fitted curve at half-maximal effect; % is scaled to controls: 0 for no effect and ±100 for the full control effect; nearly all actives have a fitted effect of over 55% in size
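Cells were dispensed at 400 per well, compounds added by pin tool, plates incubated ≥48 hr at 37 °C, then CellTiter-Glo added for 30 min at room temperature before luminescence reading. Line: DT40 Tdp1-/- complemented with hTDP1; camptothecin omitted.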
TDP1 inh – qHTS Assay for Inhibitors of Tyrosyl-DNA Phosphodiesterase (TDP1) | Tyrosyl-DNA phosphodiesterase 1 (Homo sapiens), Q9NUW8 | recombinant TDP1, AlphaScreen DNA substrate cleavage | Potency, µM (series often up to 130 µM), inactives show at the top dose activity change, negative = inhibition, most hits filed as inhibitors | 0.28% of 350,000 active; also: potency is read from the fitted curve at half-maximal effect; % is scaled to controls: 0 for no effect and ±100 for the full control effect; nearly all actives have a fitted effect of over 40% in size
Target sequence (Q9NUW8 whole entry, looked up): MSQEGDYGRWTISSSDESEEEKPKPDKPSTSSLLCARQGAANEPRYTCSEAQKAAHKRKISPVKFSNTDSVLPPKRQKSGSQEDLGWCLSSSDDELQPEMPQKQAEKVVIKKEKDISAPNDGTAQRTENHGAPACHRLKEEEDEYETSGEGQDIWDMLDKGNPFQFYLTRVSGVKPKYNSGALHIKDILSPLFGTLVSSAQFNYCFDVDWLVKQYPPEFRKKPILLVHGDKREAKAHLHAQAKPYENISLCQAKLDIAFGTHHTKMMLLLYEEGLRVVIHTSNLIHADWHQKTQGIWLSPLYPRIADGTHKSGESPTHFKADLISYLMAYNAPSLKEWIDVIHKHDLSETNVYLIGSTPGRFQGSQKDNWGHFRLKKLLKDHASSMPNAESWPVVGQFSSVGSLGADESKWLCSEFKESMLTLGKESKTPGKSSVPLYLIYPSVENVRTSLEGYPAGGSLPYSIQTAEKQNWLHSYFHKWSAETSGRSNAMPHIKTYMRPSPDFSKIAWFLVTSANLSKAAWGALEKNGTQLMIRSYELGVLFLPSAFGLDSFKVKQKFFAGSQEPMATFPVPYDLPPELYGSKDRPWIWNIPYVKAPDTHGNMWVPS
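Compounds were preincubated with Tdp1 (1 nM final) for 15 min at room temperature before substrate (15 nM final) started a 5 min reaction; beads (10 ug/ml final) were then added for 10 min before AlphaScreen detection.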
IL-1B inflam inh – qHTS for Inhibitors of Inflammasome Signaling: IL-1-beta AlphaLISA Primary Screen. THP-1 LPS/ATP IL-1B secretion, AlphaLISA, 16 h; hits give low values. activity change, % at 57.5 µM. 4.7% of 360,000 active. AID 743279, 2014; in the data active = activity change below about -50%; inconclusive = mostly about -30% to -49%; also: % is scaled to controls: 0 for no effect and ±100 for the full control effect
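Secreted IL-1B measured by AlphaLISA bead assay after 16 h compound exposure of THP-1 cells; compounds (final up to 57.5 uM) added 1 h before LPS (250 ng/mL) and ATP (1.25 mM) stimulation; lower signal means less secretion.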
HepG2 viability – qHTS for Inhibitors of TGF-b: Cytotox Counterscreen; HepG2 CAGA-GFP viability, ATP luminescence, 18 h; 0.76% of 410,000 active; Potency, µM (doses to about 46.1 µM), for the others: at the top dose activity change, negative = cytotoxicity, most hits filed as cytotoxic; also: potency is read from the fitted curve at half-maximal effect
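HepG2 CAGA-GFP cells (1000/well, DMEM with 1% FBS) received compound, then TGF-beta at 500 pg/mL final, and were incubated 18 hours at 37 degrees C. Viability was read by CellTiter-Glo luminescence. Media-only wells were set as complete cell-killing and DMSO as no toxicity.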
* marks the source's active call; other numbers are inactive results; [ ] = remark or other dose. Shown are actives, neighbours in structure and some others; about 18% of the full set was active somewhere. Unless noted, calls follow the shape of the dose curve; as a rule, active = well fitted curve in the direction sought with a large enough effect; inconclusive = small, poorly fitted or top-dose-only effect, or another doubt; inactive = no such curve, though single readings can be large; an effect the other way counts as inactive or inconclusive.

Nc1c(Br)cc(/C=C/c2ccnc3ccccc23)cc1Br was read as DT40 TDP1 CPT inconclusive, TGFb SMAD3 inh inconclusive, DT40 TDP1 no CPT 10µM* and HepG2 viability -27%.
`Cc1cc(NC(=O)CSc2nc(C)c(C)c(=O)[nH]2)no1` gave DT40 TDP1 CPT 7%, TGFb SMAD3 inh 1%, DT40 TDP1 no CPT 2%, TDP1 inh 0%, IL-1B inflam inh 10 and HepG2 viability 6%.
`COc1ccc(S(=O)(=O)N2CCN(c3ccc4nnc(-c5ccc(F)cc5)n4n3)CC2)cc1` gave DT40 TDP1 CPT 12µM*, TGFb SMAD3 inh inconclusive, DT40 TDP1 no CPT 15µM*, TDP1 inh 5%, IL-1B inflam inh -9 and HepG2 viability -26%.
O=C(NCc1ccccc1Cl)C1CCN(S(=O)(=O)c2ccc(N3CCCC3=O)cc2)CC1 was read as DT40 TDP1 CPT 16µM*, TGFb SMAD3 inh -1%, DT40 TDP1 no CPT inconclusive, TDP1 inh 1%, IL-1B inflam inh -16 and HepG2 viability -16%.
Screening CC(Cc1ccccc1)NC(=O)/C=C/c1ccc([N+](=O)[O-])cc1 (stereo not given) returned DT40 TDP1 CPT 26µM*, TGFb SMAD3 inh 11%, DT40 TDP1 no CPT 18µM*, TDP1 inh 5%, IL-1B inflam inh -23 and HepG2 viability 0%.
Cc1c(Cc2ccccc2)sc(NC(=O)C(C)(C)C)c1C(N)=O was read as DT40 TDP1 CPT 16µM*, TGFb SMAD3 inh -12%, DT40 TDP1 no CPT 29µM*, TDP1 inh -8%, IL-1B inflam inh 0 and HepG2 viability -25%.
Screening CCOC(=O)[C@]12CCC=C1N(Cc1ccc3c(c1)OCO3)C(=O)[C@H](CC(=O)N1CCSCC1)C2 returned DT40 TDP1 CPT inconclusive, DT40 TDP1 no CPT inconclusive and IL-1B inflam inh 13.
For CCCCNc1nc(C)nc2c1nc(-c1ccccc1)n2CCCN(CC)CC the results were TDP1 inh 0%.
For O=C1Nc2ccccc2/C1=C/c1cccnc1 the results were DT40 TDP1 CPT inconclusive, TGFb SMAD3 inh -3%, DT40 TDP1 no CPT inconclusive, TDP1 inh 1%, IL-1B inflam inh -65* and HepG2 viability -8%.
CCOC(=O)c1c(C)[nH]c(C(=O)OCC(=O)NCc2ccc(OC)c(OC)c2)c1C was read as DT40 TDP1 CPT 8.2µM*, TGFb SMAD3 inh inconclusive, DT40 TDP1 no CPT 18µM*, TDP1 inh 2%, IL-1B inflam inh 5 and HepG2 viability -8%.
`CN(C)C1CCN(C(=O)c2cccc(OC3CCN(S(=O)(=O)N(C)C)CC3)c2)C1` (stereo not given) gave DT40 TDP1 CPT -9%, TGFb SMAD3 inh -10%, DT40 TDP1 no CPT 10%, TDP1 inh 4%, IL-1B inflam inh 0 and HepG2 viability 5%.
Screening Clc1ccc(CSc2ncnc3c2ncn3C2CCCCO2)cc1 (stereo not given) returned DT40 TDP1 CPT inconclusive, TGFb SMAD3 inh -1%, DT40 TDP1 no CPT 16µM*, IL-1B inflam inh -26 and HepG2 viability -3%.
`CCC(=O)N1CCc2cc(S(=O)(=O)N(CC)c3cccc(C)c3)ccc21` gave DT40 TDP1 CPT inconclusive, TGFb SMAD3 inh inconclusive, DT40 TDP1 no CPT inconclusive, TDP1 inh -1%, IL-1B inflam inh -2 and HepG2 viability -3%.
Screening CC(OC(=O)c1c2c(nc3ccccc13)/C(=C\c1ccc3c(c1)OCO3)CCC2)C(=O)Nc1ccc(S(N)(=O)=O)cc1 (stereo not given) returned DT40 TDP1 CPT inconclusive, TGFb SMAD3 inh inconclusive, DT40 TDP1 no CPT 18µM*, TDP1 inh -3%, IL-1B inflam inh inconclusive and HepG2 viability -10%.
For CCOC(=O)n1cnc2nc(N)nc(SC)c21 the results were DT40 TDP1 CPT -3%, TGFb SMAD3 inh 15%, DT40 TDP1 no CPT -15%, IL-1B inflam inh 6 and HepG2 viability -11%.
For N#CCCN(Cc1ccccc1)C(CCc1ccccc1)C(=O)NC1CCCCC1 (stereo not given) the results were DT40 TDP1 CPT inconclusive, TGFb SMAD3 inh 13µM*, DT40 TDP1 no CPT inconclusive, IL-1B inflam inh -8 and HepG2 viability -34%.
CC(=O)Nc1nc2n(n1)C(c1ccc(F)cc1)C=C(c1ccc(Cl)cc1)N2 (stereo not given) was read as DT40 TDP1 CPT inconclusive, TGFb SMAD3 inh -8%, DT40 TDP1 no CPT inconclusive, TDP1 inh 11% and HepG2 viability -39%.
For COc1cc([N+](=O)[O-])cc(/C=N\NC(=O)C2COc3ccccc3O2)c1O (stereo not given) the results were DT40 TDP1 CPT inconclusive, TGFb SMAD3 inh -11%, DT40 TDP1 no CPT inconclusive, TDP1 inh 8%, IL-1B inflam inh 122 and HepG2 viability -23%.
Screening Cc1c(C(=O)NCCc2ccc(Cl)cc2)sc2nc3n(c(=O)c12)CCCC3 returned DT40 TDP1 CPT inconclusive, DT40 TDP1 no CPT 18µM*, TDP1 inh 10% and HepG2 viability -27%.
`O=C(CSc1ncnc2ccccc12)Nc1cccc(S(=O)(=O)N2CCOCC2)c1` gave DT40 TDP1 CPT -19%, TGFb SMAD3 inh -24%, DT40 TDP1 no CPT 16µM*, TDP1 inh -5%, IL-1B inflam inh inconclusive and HepG2 viability 26%.
`O=C(CSc1ccccn1)Nc1ccc2c(c1)C(=O)c1ccccc1C2=O` gave DT40 TDP1 CPT inconclusive, TGFb SMAD3 inh -2%, DT40 TDP1 no CPT 16µM*, TDP1 inh 22µM*, IL-1B inflam inh 0 and HepG2 viability -4%.
`COC(=O)C1=C(C(=O)OC)[C@@H]2N(Cc3ccccc3)c3ccccc3[C@@]23C[C@@H](C(=O)OC)N(S(=O)(=O)c2ccc([N+](=O)[O-])cc2)C3=N1` gave TDP1 inh 10%[21 µM].
Screening O=C(Nc1ccc2c(c1)CCCN2C(=O)c1ccco1)c1cc([N+](=O)[O-])ccc1Cl returned DT40 TDP1 CPT inconclusive, TGFb SMAD3 inh 15%, DT40 TDP1 no CPT inconclusive, IL-1B inflam inh -87* and HepG2 viability 0%.
For Cc1ccccc1-c1noc(-c2cc(-c3ccc(F)cc3)n[nH]2)n1 the results were DT40 TDP1 CPT 21µM*, TGFb SMAD3 inh inconclusive, DT40 TDP1 no CPT 23µM*, TDP1 inh 5% and HepG2 viability -9%.
